Source: PubChem BioAssay AID1928 (Vanderbilt High Throughput Screening Facility, 2009)
A number with no mark means an inactive call. How the calls were made is not given here.

molecular target: Muscarinic acetylcholine receptor M5 (Homo sapiens) (UniProt P08912); test: ACh potency shift at human M5 – cell-based, analogs, calcium, selectivity assay for M4 PAM project, SAR follow-up (AID 1928); details: hM5-expressing cells, ACh CRC fold-shift; series mostly up to 1 µM; ACh response, % max: at the top concentration
Sequence (P08912 whole entry, looked up): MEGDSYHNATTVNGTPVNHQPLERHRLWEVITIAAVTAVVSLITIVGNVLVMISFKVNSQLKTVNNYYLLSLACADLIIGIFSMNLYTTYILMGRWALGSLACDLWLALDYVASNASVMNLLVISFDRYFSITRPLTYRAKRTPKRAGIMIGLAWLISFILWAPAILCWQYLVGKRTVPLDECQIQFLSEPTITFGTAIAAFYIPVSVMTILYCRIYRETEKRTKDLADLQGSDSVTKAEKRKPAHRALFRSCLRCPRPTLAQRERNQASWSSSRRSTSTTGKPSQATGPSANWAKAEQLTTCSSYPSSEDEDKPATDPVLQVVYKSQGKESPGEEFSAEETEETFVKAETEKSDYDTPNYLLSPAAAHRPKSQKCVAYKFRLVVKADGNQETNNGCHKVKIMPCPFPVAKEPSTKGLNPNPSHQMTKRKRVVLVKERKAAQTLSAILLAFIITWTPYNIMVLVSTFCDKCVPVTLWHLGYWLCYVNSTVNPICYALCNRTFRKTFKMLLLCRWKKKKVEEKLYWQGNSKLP

| SMILES | ACh response, % max |
| --- | --- |
| Cc1cc(OCc2ccncc2)nc2sc(C(=O)NCc3cc(F)ccc3F)c(N)c12 | 92.8 |
| Cc1cc(OCCN2CCOCC2)nc2sc(C(=O)NC(C)(C)C)c(N)c12 | 93.7 |
| COc1ccc(CNC(=O)c2sc3nc(OCc4ccncc4)cc(C)c3c2N)cc1 | 96.3 |
| Cc1cc(OCc2ccncc2)nc2sc(C(=O)NCc3cccc(F)c3F)c(N)c12 | 92.3 |
